Reference: PubChem BioAssay AID1910 (Broad Institute, 2009)
The campaign covered roughly 300,000 compounds. About 950 (0.32%) were called active. The sample as a whole holds a higher share of actives than the screen did. A number with no mark means an inactive call.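 The calls were made as follows: active = mean activation of at least 10% of the iron chelator positive control signal, with at least half of replicates also reaching 10%; inconclusive = mean and replicate majority disagree about reaching 10%; inactive = mean and most replicates under 10%.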

Experiment: HIF pathway transcriptional activators, primary screen, cell-based, U2OS HRE-luciferase, luminescence (AID 1910)
Conditions: U2OS HRE-luciferase reporter, active compounds read high, screened at 7.5 µM (by protocol), normalized: DMSO 0%, desferrioxamine 100%

Question: Which activation does the source give for `Cc1ccc(OCCCCc2c(C)n[nH]c2C)cc1` here?
Answer: 0.618%

Question: Which activation does the source give for `Oc1ccc(/C=N/Nc2ccc(C(F)(F)F)cn2)cc1O` here?
Answer: 2.36%

Question: With `C=CCC1(C(=O)N(C)Cc2ccccc2)CCN(C(=O)OC(C)(C)C)CC1` as the compound, how does the activation read?
Answer: -0.424%

Question: For `Nc1nc(NCCCN2CCOCC2)nc(Nc2ccccc2)c1[N+](=O)[O-]`, which activation is on record?
Answer: -0.302%

Question: For `O=C(Nc1ncccc1O)c1ccc(S(=O)(=O)N2CCCC2)cc1`, which activation is on record?
Answer: 4.15%

Question: With `Cc1cccc(C(=O)OC(C)C(=O)NC2CCCc3ccccc32)c1O` (stereo unspecified) as the compound, how does the activation read?
Answer: -0.427%

Question: With `CCN(CC(=O)Nc1c(F)cccc1F)C(=O)c1ccc(Sc2nncn2C)c([N+](=O)[O-])c1` as the compound, how does the activation read?
Answer: 0.52%

Question: Which activation does the source give for `O=C(Nc1ncccc1O)c1ccc(C(=O)c2ccccc2)cc1` here?
Answer: 14.2% (active)

Question: With `CC1CC(C)CN(CCCNC(=O)Cn2ncc3c([nH]c4ccccc43)c2=O)C1` (stereo unspecified) as the compound, how does the activation read?
Answer: -0.555%

Question: With `COc1ccc(/C=C(\C#N)C(=O)OCC(=O)N(C)C2CCS(=O)(=O)C2)cc1` (stereo unspecified) as the compound, how does the activation read?
Answer: -41.3%

Question: With `COc1ccccc1C1=CC(=O)CCC1` as the compound, how does the activation read?
Answer: 0.17%

Question: Which activation does the source give for `COc1ccccc1NC(=O)Nc1nc(CC(=O)Nc2ccccc2F)cs1` here?
Answer: -0.165%

Question: With `NC(=O)c1ccsc1NC(=O)COC(=O)Cc1n[nH]c(=O)c2ccccc12` as the compound, how does the activation read?
Answer: 0.145%

Question: Which activation does the source give for `Cc1nn(C)cc1C(=O)c1ccccc1` here?
Answer: 0.273%

Question: With `CC(NC(=O)c1cc(-c2ccccc2)on1)c1ccccc1` (stereo unspecified) as the compound, how does the activation read?
Answer: 0.0998%

Question: With `Cc1cccc(N=C2SC(C)CN2C(=O)CN2C(=O)NC3(CCCC3)C2=O)c1` (stereo unspecified) as the compound, how does the activation read?
Answer: 0.348%

Question: Which activation does the source give for `O=C(NCCCN1CCOCC1)c1cc(-c2cccc(O)c2)on1` here?
Answer: -0.131%

Question: With `Cc1c(Cl)c([N+](=O)[O-])nn1Cc1ccc(C(=O)N/N=C\c2cc(Cl)ccc2O)o1` as the compound, how does the activation read?
Answer: 49.6% (active)

Question: With `CCOc1ccc(NC(=O)c2ccc(NC(=O)CN3C(=O)C(=O)N(CC(C)C)C3=O)cc2)cc1` as the compound, how does the activation read?
Answer: -0.207%

Question: Which activation does the source give for `C=CCNC(=O)/C=C/c1ccc(C(C)C)cc1` here?
Answer: 2.38%

Question: For `COc1ccccc1NC(=O)C1CCN(C(=O)c2ccc(C(C)(C)C)cc2)CC1`, which activation is on record?
Answer: 24.7% (active)

Question: With `COc1ccc(C(C#N)(CC(=O)O)c2cnccn2)cc1OC` (stereo unspecified) as the compound, how does the activation read?
Answer: -0.732%

Question: For `COc1ccc2c(c1)O/C(=C\c1ccccc1O)C2=O`, which activation is on record?
Answer: 3.88%

Question: With `O=S(=O)(NCCCc1ccccc1)c1ccc(Br)cc1` as the compound, how does the activation read?
Answer: -0.382%

Question: For `COc1ccccc1CCNS(=O)(=O)c1cc2c3c(c1)C(C)C(=O)N3CCC2` (stereo unspecified), which activation is on record?
Answer: 80.8% (active)

Question: With `COc1ccc(N2CC(C(=O)NCCN3C(=O)S/C(=C\c4cccnc4)C3=O)CC2=O)c(OC)c1` (stereo unspecified) as the compound, how does the activation read?
Answer: 0.0693%

Question: With `Cc1ccc(Cl)cc1NC(=O)c1ccccn1` as the compound, how does the activation read?
Answer: 1.23%

Question: Which activation does the source give for `O=C(NCCCN1CCCC1=O)c1cccc(S(=O)(=O)NCc2ccccc2)c1` here?
Answer: -0.752%

Question: Which activation does the source give for `O=C(Nc1ccc(S(=O)(=O)Nc2ncccn2)cc1)c1cncc(Br)c1` here?
Answer: -1.84%

Question: Which activation does the source give for `CC(=O)Nc1ccccc1NC(=O)c1cc(C)cc(C)c1` here?
Answer: -0.124%

Question: With `Cc1ccc(C(C)NC(=O)Cn2nc(C)c([N+](=O)[O-])c2C)cc1` (stereo unspecified) as the compound, how does the activation read?
Answer: -0.456%

Question: Which activation does the source give for `COc1ccc(S(=O)(=O)NCC(c2ccc(C)cc2)N2CCN(C)CC2)cc1OC` (stereo unspecified) here?
Answer: -0.0703%

Question: For `Cc1ccc(C(=O)Nc2nnc(C3=COCCO3)o2)cc1C`, which activation is on record?
Answer: 0.0306%

Question: Which activation does the source give for `CCCCCN(C(=O)CCC(=O)OCC(=O)NC1CCC(C)CC1)c1c(N)n(CCCC)c(=O)[nH]c1=O` (stereo unspecified) here?
Answer: 0.288%

Question: Which activation does the source give for `N#CCN(C(=O)COC(=O)C1CC2CCCC(C1)C2=O)c1ccccc1` (stereo unspecified) here?
Answer: -0.0724%

Question: With `O=C(c1ccc(F)cc1)N1CCC(C(=O)N2CCN(S(=O)(=O)c3ccccc3Br)CC2)CC1` as the compound, how does the activation read?
Answer: 1.51%

Question: For `Oc1ccc(/C=N/NC2=NCCCCC2)c(O)c1`, which activation is on record?
Answer: 1.31%

Question: With `COc1ccc(C(=O)Nc2ccc(C(=O)NCC3CCCO3)cc2)c(OC)c1OC` (stereo unspecified) as the compound, how does the activation read?
Answer: -3.72%

Question: With `O=C1CC2(CCN(C(=O)COc3ccc(F)cc3)CC2)Oc2ccccc21` as the compound, how does the activation read?
Answer: -0.0585%

Question: Which activation does the source give for `COc1ccc(-n2c(C)csc2=S)cc1` here?
Answer: 14.5% (active)

Question: Which activation does the source give for `COc1cc(OC)c(OC)cc1CN1CCN(C(=O)c2cccc3ccccc23)CC1` here?
Answer: -7.26%

Question: For `COc1ccc(C(CNC(=O)c2cccc(NS(=O)(=O)c3ccc(C)c(F)c3)c2)N2CCCC2)cc1` (stereo unspecified), which activation is on record?
Answer: -0.102%

Question: Which activation does the source give for `Oc1ccc2ccccc2c1N=Nc1nccs1` here?
Answer: 68.6% (active)

Question: For `COC(=O)C1CCN(C(=O)NC2CC(=O)N(c3ccc4c(c3)OCCO4)C2)CC1` (stereo unspecified), which activation is on record?
Answer: 2.77%

Question: Which activation does the source give for `CCN(CCO)C(=S)Nc1cc(C(=O)OC)ccc1C(=O)OC` here?
Answer: -0.0671%

Question: For `CCN1/C(=C\c2ccc3ccccc3[n+]2CC)Sc2cc(C)ccc21`, which activation is on record?
Answer: 16.3% (active)

Question: With `COc1cc(N)c(Cl)cc1C(=O)OCC(=O)c1ccc2c(c1)NC(=O)CO2` as the compound, how does the activation read?
Answer: 0.0757%

Question: With `COc1ccc(NC(=O)CN(C)C(=O)c2n[nH]c3ccccc23)cc1` as the compound, how does the activation read?
Answer: 2.08%

Question: With `CN1CCN(c2ccc(S(=O)(=O)N3CCOCC3)cc2NC(=O)CCc2ccccc2)CC1` as the compound, how does the activation read?
Answer: 0.124%

Question: With `O=C(N/N=C/c1ccccc1O)/C(=C/c1ccccc1)CCO` as the compound, how does the activation read?
Answer: 31.1% (active)

Question: Which activation does the source give for `O=c1[nH]snc1-c1c(Cl)cccc1Cl` here?
Answer: -0.133%

Question: With `CCCCn1c(N)c(N(CCOC)C(=O)COc2c(C)cccc2C)c(=O)[nH]c1=O` as the compound, how does the activation read?
Answer: -0.338%

Question: For `C/C(=N\NC(=O)Cc1ccc(Br)cc1)c1cccnc1`, which activation is on record?
Answer: 24.8% (active)

Question: With `CCN(CC)c1ccc(/C=N/NC(=O)c2cnccn2)c(O)c1` as the compound, how does the activation read?
Answer: 95.3% (active)

Question: For `CCOc1ccc(N(CC(=O)NCc2ccc(OC)cc2)S(=O)(=O)c2c(C)noc2C)cc1`, which activation is on record?
Answer: 0.179%

Question: Which activation does the source give for `Cc1ccc2nnn(Cc3cccc(C(C)(C)C)c3O)c2c1` here?
Answer: -0.574%

Question: For `CC1CCc2[nH]c3ccc(C(=O)N(C)CC(=O)Nc4cccc(F)c4)cc3c2C1` (stereo unspecified), which activation is on record?
Answer: 0.749%

Question: Which activation does the source give for `CCOc1ccc(N(CC(=O)OC)S(=O)(=O)c2c(C)noc2C)cc1` here?
Answer: -0.196%

Question: For `CC(=O)Nc1ccc(Nc2c3ccccc3nc3ccccc23)cc1`, which activation is on record?
Answer: 7.58%

Question: Which activation does the source give for `CCc1cccc(C)c1NC(=O)COC(=O)CC1CCCC1` here?
Answer: -0.451%

Question: With `CC1CN(C(=O)COC(=O)c2cccc(NS(=O)(=O)c3ccccc3)c2)CC(C)O1` (stereo unspecified) as the compound, how does the activation read?
Answer: -0.538%
